# In the supplement of paper PMC10981050:
# Values joined by “and” are separate entries in the source; they are usually repeats but may differ in a detail not shown here. Equal entries are not always repeated. Structures can show the parent of a compound that is named as a salt.
# Test system: K562
# Assay: cell viability relative to vehicle control; higher = less cytotoxic
# Conditions: 10 µM; SRSF2 genotype: SRSF2 P95H/wt
# Outline: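 After removal of identity-inconsistent compounds, the Selleck bioactive, kinase and epigenetic probe libraries were screened on CRISPR-edited mutant clones and isogenic wild-type clones of four leukaemia lines. Plates were 384-well, each well holding 2000 cells in 50 µL medium and receiving a single 10 µM acoustically dispensed dose. CellTiter-Glo luminescence was read 48 h later, after the supernatant was taken off. Genedata Screener was used to express viability as percent of the on-plate vehicle control.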
row,SMILES,cell viability
1,Cc1csc(-c2nnc(Nc3ccc(Oc4ncccc4-c4ccnc(N)n4)cc3)c3ccccc23)c1,67.2% and 86.6%
2,CN1CCC(c2c(O)cc(O)c3c(=O)cc(-c4ccccc4Cl)oc23)C(O)C1 (stereo not given) [Flavopiridol (Alvocidib) HCl],5.96% and 15.8%
3,Cc1ccc(C(C)C)c(O)c1 [Thymol],96.2% and 91.7%
4,CN1CCN(c2ccc(Nc3cc(-c4cccc(-n5ccc6cc(C7CC7)cc(F)c6c5=O)c4CO)cn(C)c3=O)nc2)CC1,15.9% and 12.5%
5,NS(N)(=O)=O [Sulfamide],104% and 96%
6,COc1ccc(Oc2cc(C)c(-c3csc(NC(=O)c4ccncc4)n3)c(C)c2)cc1,43.7% and 37.3%
7,Cc1c(O)c(=O)ccn1C [Deferiprone],96.7% and 92.2%
8,CCCCCCNC(=O)n1cc(F)c(=O)[nH]c1=O [Carmofur],96% and 94.6%
9,C[C@@H]1COCCN1c1cc(C2([S@](C)(=N)=O)CC2)nc(-c2cc[nH]c3nccc2-3)n1,15.9% and 23.3%
10,Cc1nc(Nc2cnn(C3CCNCC3)c2)nc2c1N(C)C(=O)c1cc3ccccc3cc1N2C,56% and 67.5%
11,CCCOc1ccc2[nH]c(NC(=O)OC)nc2c1 [Oxibendazole],15.3% and 34.8%
12,"COC1=CC(=O)c2ccccc2C1=O [2-Methoxy-1,4-naphthoquinone]",3.03% and 1.06%
13,CC(=O)c1ccc2c(c1)c1cc(C(C)=O)ccc1n2CCNC(C)C,5.79% and 17.9%
14,CC(C(=O)O)c1ccc2c(c1)CC(=O)c1ccccc1S2 (stereo not given) [Zaltoprofen],102% and 98.4%
15,CC(C)Oc1ccc(C(=O)N[C@H](CNC(=O)CN(C)C)Cc2ccc(-c3cn4cccc([C@H](C)O)c4n3)cc2)cc1Cl,20.3% and 30.1%
16,NC(=O)c1cccc2cn(-c3ccc([C@@H]4CCCNC4)cc3)nc12 [MK-4827(Niraparib) tosylate],103% and 99.2%
17,O=C(O)Cc1ccccc1Nc1c(Cl)cccc1Cl [Diclofenac Sodium],94.9% and 97.8%
18,C#CC1(O)CC[C@H]2[C@@H]3CCC4=CC(=O)CC[C@@H]4[C@H]3CC[C@@]21CC (stereo not given in full) [Norgestrel],100%
19,COC(=O)C1=C(C)NC(C)=C(C(=O)OCCN2CCN(C(c3ccccc3)c3ccccc3)CC2)C1c1cccc([N+](=O)[O-])c1 (stereo not given) [Manidipine (Manyper)],75.7% and 63.9%
20,CN(C)N(C)C(=O)[C@@]1(Cc2ccccc2)CCCN(C(=O)[C@@H](Cc2c[nH]c3ccccc23)NC(=O)C(C)(C)N)C1 [Anamorelin],82.4% and 78.3%

row,SMILES,cell viability
1,O=C(O)CCCCC(CCSCc1ccccc1)SCc1ccccc1 (stereo not given),106% and 104%
2,COc1ccc(C(=O)C(=O)c2ccc(OC)cc2)cc1,104% and 97.9%
3,CNC(=O)c1cc(Oc2ccc(NC(=O)Nc3ccc(Cl)c(C(F)(F)F)c3)cc2)ccn1 [Sorafenib Tosylate],7.11% and 11.7%
4,C[C@@H](O)[C@H]1C(=O)N2C(C(=O)O)=C(S[C@@H]3CN[C@H](C(=O)N(C)C)C3)[C@H](C)[C@H]12 [Meropenem],103% and 109%
5,COC(=O)C1=C(C)NC(C)=C(C(=O)OCC(C)C)C1c1ccccc1[N+](=O)[O-] (stereo not given) [Nisoldipine],80.1% and 83.8%
6,COc1cccc(/C=N/N(C(=O)C(F)(F)F)c2ccc(C)cc2C)c1,90.5% and 95.3%
7,CN(CC(=O)N(Cc1ccc(C2CCCCC2)cc1)c1ccc(C(=O)O)cc1)S(=O)(=O)c1c(F)c(F)c(F)c(F)c1F,10.6% and 6.35%
8,C=CC(=O)Nc1cccc(Oc2nc(Nc3ccc(N4CCN(C)CC4)cc3)ncc2Cl)c1,19.3% and 33.1%
9,CO[C@@]12[C@H](COC(N)=O)C3=C(C(=O)C(C)=C(N)C3=O)N1C[C@@H]1N[C@@H]12 [Mitomycin C],17.1% and 28%
10,Clc1cccc(-c2nnnn2Cc2cccnc2)c1Cl,103% and 112%
11,Cc1cccc(Nc2ccncc2S(=O)(=O)NC(=O)NC(C)C)c1 [Torsemide (Demadex)],100% and 105%
12,O=c1cc(-c2ccc(O)cc2)oc2cc(O)c([C@@H]3O[C@H](CO)[C@@H](O)[C@H](O)[C@H]3O)c(O)c12 [Isovitexin],98.2% and 98.6%
13,C=C1[C@@H]2CC[C@@H](C2)C1(C)C [Camphene],105% and 102%
14,CN(C)c1cccc(-c2c3c(=O)n(-c4ccccc4Cl)[nH]c3cc(=O)n2C)c1,100% and 98.2%
15,CO[C@H]1C[C@@H]2CC[C@@H](C)[C@@](O)(O2)C(=O)C(=O)N2CCCC[C@H]2C(=O)O[C@H]([C@H](C)C[C@@H]2CC[C@H](n3cnnn3)[C@H](OC)C2)CC(=O)[C@H](C)/C=C(\C)[C@@H](O)[C@@H](OC)C(=O)[C@H](C)C[C@H](C)/C=C/C=C/C=C/1C [Zotarolimus (ABT-578)],67.9% and 74.2%
16,CCC(=O)OCC(=O)[C@@]1(OC(=O)CC)[C@@H](C)C[C@H]2[C@@H]3CCC4=CC(=O)C=C[C@]4(C)[C@@]3(F)[C@@H](O)C[C@@]21C [Betamethasone Dipropionate (Diprolene)],96.7% and 103%
17,O=C(O)c1cc(I)ccc1NC(=O)[C@H](Cc1ccccc1)NCc1ccccc1,102% and 98.6%
18,C=CC(=O)N1CC[C@@H](Oc2nc(Nc3ccc(N4CCC(N5CCN(C)CC5)CC4)cc3)c(C(N)=O)nc2CC)C1 [ASP8273 (Naquotinib)],51.2% and 34.1%
19,O=c1c(-c2ccc(O)cc2)coc2c([C@@H]3O[C@H](CO)[C@@H](O)[C@H](O)[C@H]3O)c(O)ccc12 [Puerarin (Kakonein)],109% and 101%
20,COc1ccc(-n2nc(C(N)=O)c3c2C(=O)N(c2ccc(N4CCCCC4=O)cc2)CC3)cc1 [Apixaban],99.3% and 102%
